ALDH1A1 block: blocks purified human ALDH1A1 activity. P00352. Purified ALDH1A1, NADH fluorescence, propionaldehyde substrate. Potency, µM (titrated, usually from 75.3 µM), without a hit: top-dose activity, negative = inhibition, most hits filed as inhibitors. hit rate 7.3% among 220,000;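 further: potency means the concentration at half of the fitted maximal effect; plate controls were no enzyme wells and a reference inhibitor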
IMPase inh: IMPase inhibition in cells; inhibition (IP1 accumulation), % at 46.1 µM; CHO-M1 cells, IP1 accumulation, HTRF TR-FRET ratio; P97697; AID 901; 120,000 tested, under 10 active; active means well fitted curve in the direction sought with a large enough effect in the signal ratio, not every such curve was filed as active; inconclusive means small, poorly fitted or top-dose-only effect, or a change in a side signal; inactive means no such curve, though single readings can be large or run the other way; the % refers to the signal ratio;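 further: cells stimulated with carbachol in lithium chloride buffer; plate controls were DMSO basal wells for no effect and reference inhibitor wells for full effect; higher means more IMPase inhibition seen as more IP1 and lower FRET ratio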
Target sequence (P97697 whole entry, looked up): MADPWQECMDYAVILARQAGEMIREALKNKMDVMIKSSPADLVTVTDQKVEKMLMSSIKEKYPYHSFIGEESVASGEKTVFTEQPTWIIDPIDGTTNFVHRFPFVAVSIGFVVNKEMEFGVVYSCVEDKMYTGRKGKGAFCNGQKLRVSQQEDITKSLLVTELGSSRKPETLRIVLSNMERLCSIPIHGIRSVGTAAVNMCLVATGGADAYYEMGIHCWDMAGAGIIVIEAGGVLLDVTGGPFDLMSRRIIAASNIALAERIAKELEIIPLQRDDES
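The IP-One HTRF competitive assay in carbachol-stimulated CHO-M1 cells quantifies cellular IP1. Compounds spanned up to 46 uM final, and activity is expressed as AC50 from concentration-response fits of the ratio and donor data.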
HPGD inh: HPGD (human) dehydrogenase inhibition. P15428. purified HPGD, NADH fluorescence kinetic, PGE2 substrate. Potency, µM, for inactives: top-dose activity change, negative = inhibition, actives largely listed as inhibitors. hit rate 4.3% among 150,000. AID 894; further: potency means the concentration at half of the fitted maximal effect
Target sequence (P15428 whole entry, looked up): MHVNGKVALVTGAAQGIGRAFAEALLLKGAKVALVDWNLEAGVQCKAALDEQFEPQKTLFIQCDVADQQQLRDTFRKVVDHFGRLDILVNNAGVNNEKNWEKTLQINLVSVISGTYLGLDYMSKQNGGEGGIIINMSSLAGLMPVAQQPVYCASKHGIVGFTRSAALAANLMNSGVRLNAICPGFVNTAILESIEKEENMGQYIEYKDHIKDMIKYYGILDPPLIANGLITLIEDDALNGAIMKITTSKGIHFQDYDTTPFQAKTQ
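NADH formation kinetics: reaction with 30 uM PGE2 and 1 mM NAD+ (final), 20 nM enzyme, Tris-HCl pH 8 with Tween 20, after 15 min compound preincubation at room temperature. Fluorescence change, last versus first of five reads.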
The depositor's hits bear a star; u = inconclusive; x = no result given; [ ] = remark or other dose. In the library only some 9% were active in any assay of this set; here they are far more common. Unless noted, the call rests on the fitted dose curve; in most records, active means well fitted inhibition curve with a large enough effect (not every such curve was filed as active); inconclusive means small, poorly fitted or top-dose-only effect, or another doubt; inactive means no such curve, though single readings can be large or run the other way. Unless noted, on the % scale 0 is the no-effect control and ±100 the full control effect.

SMILES | ALDH1A1 block | IMPase inh | HPGD inh
CCS(=O)(=O)Nc1ccc(Cc2ccncc2)cc1 | -14% | 9 | 1.3µM*
Fc1ccc(C2CC(c3ccco3)=NN2c2ccccc2)cc1 (stereo unspecified) | 8% | -16 | u
COc1ccc(C(=O)n2cc(C(=O)c3cc(C)ccc3O)cn2)cc1OC | 0.16µM* | x | u
CCOC(=O)c1cc(C(=O)c2cc(Br)ccc2O)coc1=N | 5% | x | x
CC(C)CC(C(=O)O)N1C(=O)C2C3CC(C2C1=O)C1C(c2ccccc2)c2sc(=O)[nH]c2SC31 (stereo unspecified) | 2% | x | u
Cc1nnc(SCC(=O)N(C)C2CCS(=O)(=O)C2)n1Cc1ccccc1 (stereo unspecified) | 0% | x | x
COc1ccc(CNC(=O)Nc2ccccc2)cc1 | 4% | x | x
N[C@@H](CO)c1nnc([C@H](CC(=O)O)NC(=O)C2CCNCC2)o1 | -2% | x | x
O=C(Nc1ccc(N2CCCCC2)c(Cl)c1)c1cccnc1 | u | -1 | -13%
S=C1COC(c2ccccc2)N1c1ccccc1 (stereo unspecified) | -2% | 5 | -15%
CN(NC1OC(=O)c2ccccc21)c1ccccc1[N+](=O)[O-] (stereo unspecified) | 7% | x | x
CCOc1ccc(C(=O)Nc2cccc(NC(=O)c3cccs3)c2)cc1[N+](=O)[O-] | u | x | -27%
Cc1nnsc1NC(=O)OCc1ccc(C(F)(F)F)cc1 | 11% | 0 | -3%
Fc1ccc([C@@H]2Nc3ccccc3[C@@H]3C=CC[C@@H]32)cc1 | x | 5 | x
O=S(=O)(Nc1nc2ccccc2nc1N1CCc2ccccc2C1)c1ccc(Cl)cc1 | u | x | -19%
CCOC(=O)CN1C(=O)N[C@@H](c2ccccc2)[C@H](C(=O)OC)[C@H]1C | 1%[13.5 µM] | x | -7%
COc1cc(C=O)ccc1OCCCOc1ccccc1C(=O)O | -2% | 12 | -10%
O=C(NC1CC1)c1ccc(S(=O)(=O)NC2CCCCCC2)cc1 | -4% | 5 | -17%
CO[C@H]1COC(=O)[C@H](C)COC(=O)C/C=C\[C@@H](C)[C@H](OC)COC(=O)C/C=C\[C@@H]1C | 3%[13.5 µM] | x | x
S=c1[nH]cc(-c2ccccc2)n1-c1ccccc1Cl | 0.89µM* | x | 18µM*
Cc1ccc(CCNC(=O)C2CCCN(S(=O)(=O)c3cccc4nsnc34)C2)cc1 (stereo unspecified) | -5% | 7 | -18%
CC1(C)C([N+](=O)[O-])C(c2ccc(Cl)cc2)NC(c2ccc(Cl)cc2)C1[N+](=O)[O-] (stereo unspecified) | -24% | 0 | -9%
COc1ccc(C(=O)N2c3ccccc3C=CC2C#N)cc1 (stereo unspecified) | u | x | -2%
COc1ccc(N(C)S(=O)(=O)c2cccc(C(=O)NCC3CCCO3)c2)cc1 (stereo unspecified) | u | 12 | -15%
COc1ccc(-n2nnc3c(=O)n(Cc4cc(C)ccc4C)cnc32)cc1 | 6% | 13 | -24%
SMILES | ALDH1A1 block | IMPase inh | HPGD inh
COc1ccc(-c2cc3nc(-c4ccc(C)cc4)cc(C(F)(F)F)n3n2)cc1 | x | -1 | x
COc1ccc(Cl)cc1NC(=S)NNC(=O)C1(C)CC1(Cl)Cl (stereo unspecified) | 28µM* | x | x
Cc1cc(OCC(=O)N2CCCC2)ccc1Cl | -7% | -4 | -25%
CCc1cc2cc(C)ccc2nc1SCC(=O)Nc1cc(C)on1 | 7% | -21 | -15%
Cc1ccc(S(=O)(=O)N(C(=O)c2ccncc2)c2ccc(OC(=O)c3ccncc3)c3ccccc23)c(C)c1 | 7.9µM* | 15 | 28µM*
COc1ccc(C(=S)Nc2ccc(C)cc2)cc1 | u | -6 | 22µM*
O=C(N/N=C/c1cn(-c2ccccc2)nc1-c1cc2ccccc2o1)c1ccccc1Br | u | 7 | u
C/C(=N/NC(=O)CSc1nc2ccccc2n1C)c1ccc(O)cc1 | 13µM* | x | x
O=C(c1ccccc1)c1cccn1CC(=O)N1CCc2ccccc2C1 | 6% | x | x
Cc1oc(-c2ccccc2F)nc1CS(=O)CC(=O)NCc1ccc2c(c1)OCO2 (stereo unspecified) | 32µM* | 7 | u
O=C(Nc1ccc(S(=O)(=O)Nc2nccs2)cc1)c1ccc(F)c(S(=O)(=O)N2CCOCC2)c1 | 5µM* | x | x
CN(C)Cc1ccccc1-c1ccc2ncnc(N(C)C)c2c1 | 3% | x | x
Cc1ccc(C(=O)CSc2nnc(COc3cc(C)cc(C)c3)o2)cc1 | u | 6 | -10%
CC(=O)c1sc(Nc2nc(C)cc(C)n2)nc1C | 0.89µM* | u | 14µM*
CCOc1ccc(NC(=O)c2cccnc2C(=O)O)cc1 | 22µM* | -8 | -6%
COc1ccc(/C=N/N=C2/CC(C)(C)Cc3n[nH]c(=O)cc32)cc1 | 28µM* | x | x
CCN(CC)CCN(Cc1cc2ccc(C)cc2[nH]c1=O)C(=O)Nc1ccc(Cl)cc1 | -1% | x | x
Cc1cccc(Nc2nnc(-c3ccc(C)c(S(=O)(=O)N4CCN(C)CC4)c3)c3ccccc23)c1 | x | 7 | x
N#CC1=C2SCC(O)(c3ccccc3)N2C(=O)CC1c1cccs1 (stereo unspecified) | 0.035µM* | u | x
O=C(c1ccncc1)N1CCC2(CCCN(Cc3ccccc3)C2)CC1 | 6% | x | -4%
CC(C)CCCC(C)C1CCC2C3CC=C4CC(O)CC[C@@]4(C)C3CC[C@@]12C (stereo partly specified) | -5% | x | -19%
COc1ccccc1CN(CC(=O)NCc1ccco1)C(=O)CNS(=O)(=O)c1ccccc1 | u | 10 | -2%
CC1CCc2sc(C(=O)NN)cc2C1 (stereo unspecified) | 7.1µM* | x | x
COC(=O)NC(/C(C(=O)OC)=C(\C)NCc1ccccc1)c1cccc(C)c1 (stereo unspecified) | 11%[13.5 µM] | x | x
CC#CCN1c2ccccc2[C@]23C[C@@H](C(=O)OC)N(S(=O)(=O)c4ccc(C)cc4)C2=NC(C(=O)OC)=C(C(=O)OC)[C@H]13 | 4%[13.5 µM] | x | -6%
SMILES | ALDH1A1 block | IMPase inh | HPGD inh
COc1ccc(/C=N/NC(=O)c2cccc([N+](=O)[O-])c2)cc1OC | -9% | x | x
O=C(NNC(=O)C1CC1c1ccccc1)Nc1ccccc1 (stereo unspecified) | 7% | x | -5%
O=C(Nc1cccc2ccccc12)N1CCN(c2ccc(F)cc2)CC1 | -2% | -14 | -9%
Cc1oc(-c2ccccc2F)nc1CS(=O)CC(=O)NCc1cccs1 (stereo unspecified) | -3% | 0 | -6%
O=C(CCl)Nc1ccc(N=Nc2ccccc2)cc1 | 0.4µM* | x | -23%
CCSCc1nnc(SCC(=O)Nc2nc(C)cs2)n1C | -6% | x | x
CC(C)Oc1cccc(C(=O)C2CCCN(S(C)(=O)=O)C2)c1 (stereo unspecified) | -8% | x | x
O=C(N=c1ccn(-c2nc3ccccc3nc2NS(=O)(=O)c2ccc(Cl)cc2)cc1)c1ccccc1Cl | 0.63µM* | x | x
CCCCCCCCNC(=O)/C(C#N)=C/c1ccccc1[N+](=O)[O-] | -14% | 1 | u
CC(=O)Nc1ccc(S(=O)(=O)Nc2nc3ccccc3nc2-n2ccc(=NC(=O)c3ccc(F)cc3)cc2)cc1 | 0% | x | x

Source: PubChem
